# Assay results taken from PubChem BioAssay (EPA / NIEHS).
# Records with an inconclusive call do not appear. The source made the active and inactive calls. How the source made its calls: active means hit-call score of the fitted dose curve at least 0.9, where 1 is the maximum; inconclusive means response in the unintended direction; inactive means score below 0.9.
# Read-out: glucuronosyltransferase (UGT1A1), UGT1A1 (gene 54658)
# Test: CLD_UGT1A1_6hr: CellzDirect (CLD) Gene Expression Assay for glucuronosyltransferase (UGT1A1) at 6 hours (AID 2283672)
# Description: CLD_6hr is a cell-based, multiplexed-readout assay that uses hepatocyte, a human liver primary cell, with measurements taken at 6 hours after chemical dosing in a 96-well plate.CLD_UGT1A1_6hr is one of 16 assay component(s) measured or calculated from the CLD_6hr assay. It is designed to make measurements of mRNA induction, a form of inducible reporter, as detected with chemiluminescence signals by Quantitative Nuclease Protection Assay (qNPA) technology.Data from the assay component CLD_UGT1A1_6hr was analyzed at the endpoint, CLD_UGT1A1_6hr, in the positive analysis fitting direction relative to DMSO as the negative control and baseline of activity. Using a type of inducible reporter, gain-of-signal activity can be used to understand changes in the reporter gene as they relate to the gene UGT1A1. Furthermore, this assay endpoint can be referred to as a primary readout. To generalize the intended target to other relatable targets, this assay endpoint is annotated to the transferase intended target family, where subfamily is glucuronosyltransferase.
# Human hepatocyte cultures were treated daily for two consecutive days with fresh dosing solutions containing appropriate concentrations of the 320 ToxCast chemicals (chemical identities were blinded to CellzDirect and other ToxCast collaborators), vehicle control (0.2% DMSO), and positive control inducers as summarized in Table 1. Due to the large number of treatment groups and chemicals examined, the ToxCast chemicals were divided into two groups (spanning two independent cultures of hepatocytes from separate donor preparations (Hu778: ToxCast plates 1 and 2; Hu776: ToxCast plates 3 and 4). Each preparation of human hepatocyte cultures was treated with respective vehicle control, medium only control, set of six positive controls/reference chemicals for the five hepatic receptor pathways, and a subset of eight of the ToxCast chemicals (indoxacarb, pyrithiobac-sodium, norflurazon, cyhalofop-butyl, methomyl, thiram, acetochlor, and propiconazole). These replicate data, coupled with internal replicates designed within the blinded ToxCast chemical library, provided additional data to evaluate interindividual differences between hepatocyte preparations and their potential impact on chemical profiles.Cell morphology and integrity were evaluated using phase-contrast microscopy as an indicator of hepatocyte cell health (Tyson & Green, 1987). Cultures for each treatment group (i.e., media, vehicle [0.2% DMSO], positive control inducers [multiple concentrations], and the ToxCast chemicals [multiple concentrations]) were observed and cell morphology was assessed relative to vehicle control cultures at each harvest time point (0, 6, 24, or 48 h). […] Images were evaluated at the conclusion of the study to assess changes in cell integrity and account for the effects of chemical exposure on uncharacteristic changes in concentration-dependent gene expression profiles. The results from these determinations of apparent cytotoxicity were annotated (yes/no) alongside the corresponding qNPA data for reference.At the conclusion of each treatment period, hepatocyte cultures (96-well) were washed with 1 volume of HBSS, lysed by addition of 25 ul ArrayPlate lysis buffer (HTG, Tucson, AZ), and 70 ul/well of Denaturation Oil, denatured by incubation at 95C for 10 min, and frozen at approximately -70C until analysis by nuclease protection assay (qNPA) (Roberts et al., 2007). For qNPA analysis, cell lysates were thawed at 50C for approximately 30 min, qNPA probes were added, and samples were incubated at 95C for 10 min to begin the detection process by denaturing the target RNA, dissociating the duplexes and secondary structure hybridization. At the conclusion of the hybridization period, S1 nuclease reagent was added to each sample to digest all nonprotected nucleotides at 50C for 60-90 min. […]
row,SMILES,outcome
1,CNC(=O)Oc1cccc2ccccc12,inactive
2,N#CN=C1SCCN1Cc1ccc(Cl)nc1,inactive
3,COCc1cnc(C2=NC(C)(C(C)C)C(=O)N2)c(C(=O)O)c1 (stereo not given),inactive
4,N#Cc1c(Cl)cccc1Cl,inactive
5,CCNC(=O)NC(=O)C(C#N)=NOC,inactive
6,CCOc1nc(C(Cl)(Cl)Cl)ns1,inactive
7,OC(c1ccc(Cl)cc1)(c1ccc(Cl)cc1)C(Cl)(Cl)Cl,inactive
8,COP(=S)(OC)Oc1ccc([N+](=O)[O-])c(C)c1,inactive
9,CCN(CC)C(=O)C(C)Oc1cccc2ccccc12 (stereo not given),inactive
10,COc1cc(Cl)c(OC)cc1Cl,inactive
11,CCCCOCN(C(=O)CCl)c1c(CC)cccc1CC,inactive
12,N#Cc1c[nH]cc1-c1cccc2c1OC(F)(F)O2,inactive
13,O=c1n(Cl)c(=O)n(Cl)c(=O)n1Cl,inactive
14,CC(C)N1C(=O)c2ccccc2NS1(=O)=O,inactive
15,COCC(C)N(C(=O)CCl)c1c(C)csc1C (stereo not given),inactive
16,C=CCOC(=O)C(C)(C)OC(=O)c1cc(-n2c(=O)cc(C(F)(F)F)n(C)c2=O)ccc1Cl,inactive
17,Clc1nc(Cl)nc(Nc2ccccc2Cl)n1,inactive
18,Nc1c(Cl)c(Cl)nc(C(=O)O)c1Cl,inactive
19,CSC(=O)c1c(C(F)F)nc(C(F)(F)F)c(C(=O)SC)c1CC(C)C,inactive
20,CC1(C)CON(Cc2ccccc2Cl)C1=O,inactive

row,SMILES,outcome
1,CN=C=S,inactive
2,CS(=O)(=O)c1cc(C(F)(F)F)ccc1C(=O)c1cnoc1C1CC1,inactive
3,COP(=O)(OC)O/C(C)=C/C(=O)N(C)C,inactive
4,Cc1cnc(C2=NC(C)(C(C)C)C(=O)N2)c(C(=O)O)c1 (stereo not given),inactive
5,CCCN(CC)CC1COC2(CCC(C(C)(C)C)CC2)O1 (stereo not given),inactive
6,Cc1cc(C)nc(Nc2ccccc2)n1,inactive
7,CC(C)N1C(=O)N(c2ccccc2)CSC1=NC(C)(C)C,inactive
8,CC1(C)C(C=C(Cl)Cl)C1C(=O)OC(C#N)c1cccc(Oc2ccccc2)c1 (stereo not given),inactive
9,CCC(C)n1c(=O)[nH]c(C)c(Br)c1=O (stereo not given),inactive
10,Cc1c(COC(=O)[C@@H]2[C@H](/C=C(\Cl)C(F)(F)F)C2(C)C)cccc1-c1ccccc1,inactive
11,COC(=O)NC(=S)Nc1ccccc1NC(=S)NC(=O)OC,inactive
12,C=C(C)CN(CC)c1c([N+](=O)[O-])cc(C(F)(F)F)cc1[N+](=O)[O-],inactive
13,CCOc1nc(F)cc2nc(S(=O)(=O)Nc3c(Cl)cccc3Cl)nn12,inactive
14,O=C(Nc1ccccc1-c1ccc(Cl)cc1)c1cccnc1Cl,inactive
15,CC(C)(C)C(=O)C(Oc1ccc(Cl)cc1)n1cncn1 (stereo not given),inactive
16,CCOc1cc(C(C)(C)C)ccc1C1COC(c2c(F)cccc2F)=N1 (stereo not given),inactive
17,CCCC(=NOCC)C1=C(O)CC(CC(C)SCC)CC1=O (stereo not given),inactive
18,CCN(CC)c1nc(C)cc(OP(=S)(OC)OC)n1,inactive
19,CC(C)C1(C)N=C(c2ncccc2C(=O)O)NC1=O (stereo not given),inactive
20,Clc1cccc(C(Cl)(Cl)Cl)n1,inactive
